The source of these data is PubChem BioAssay (NCATS).

Test [1] can be described thus: P-glycoprotein substrates identified in KB-8-5-11 adenocarcinoma cell line, qHTS therapeutic library screen (AID 1346987). Also: nearly all actives have a fitted effect of over 65% in size. Also: potency is read from the fitted curve at half-maximal effect. In outline:
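Compounds are pinned in dose-response onto KB-8-5-11 cells (500 cells/well, colchicine-free medium) and left 72 h at 37 degree C. CellTiter-Glo luminescence then yields AC50 values.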
In general terms: In qHTS, concentration-response curves come from the screen itself.

Test [2] concerns the target Atrial natriuretic peptide receptor 2 (Homo sapiens) (UniProt P20594). Description: Natriuretic polypeptide receptor (hNpr2) antagonism - Pilot subtype selectivity assay (AID 1347050; calls by dose curve). In outline:
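Luminescence from a genetically encoded cGMP luciferase biosensor in hNpr2-expressing HEK293 cells is read before and 20 min after adding 1 nM hNppC. Test compounds, in interplate 1:5 titrations, are added 30-50 min ahead of the agonist.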

Test [3] can be described thus: NS1 protein of Zika virus - qHTS assay to identify small molecule inhibitors in human HEK 293 cells (AID 1347053). Also: series mostly up to about 46 µM; nearly all actives have a fitted effect of over 55% in size. In outline:
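Readout was TR-FRET using paired anti-NS1 antibodies after 24 h infection of HEK 293 cells with ZIKV MR766 (MOI = 0.5). Compound preceded virus by 1 h; reduced signal reflects lower NS1 expression.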

Test [4] deals with T1, Tyrosine-protein phosphatase non-receptor type substrate 1 (Homo sapiens) + Leukocyte surface antigen CD47 (Homo sapiens) (UniProt P78324+Q08722). Nature of the test: CD47-SIRPalpha protein protein interaction - LANCE assay qHTS validation (AID 1347057; active = well fitted curve in the direction sought with a large enough effect in the signal ratio, with a control signal flat, not every such curve was filed as active; the % refers to the signal ratio; also: series mostly up to about 38 µM). In outline:
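Inhibition of soluble CD47/SIRPalpha ectodomain association by titrated compounds, measured as 665/615 nm time-resolved FRET ratio after sequential 30 min room-temperature incubations.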

Test [5] has as its target T1, Tyrosine-protein phosphatase non-receptor type substrate 1 (Homo sapiens) + Leukocyte surface antigen CD47 (Homo sapiens). Description: CD47-SIRPalpha protein protein interaction - Alpha assay qHTS validation (AID 1347059).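 Also: bead proximity luminescence from CD47 binding SIRPalpha after compound preincubation with SIRPalpha.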 In outline:
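SIRPalpha-biotin 25 nM + cpd, 30 min RT, dark; add CD47-His 12.5 nM, 30 min; add Ni-NTA/SAV beads 10 ug/mL, 30 min; AlphaScreen. Buffer PBS pH 7.4 + 0.05% IGEPAL CA-630. Non-biotinylated SIRPalpha as control inhibitor.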

Test [6] concerns the target Parathyroid hormone/parathyroid hormone-related peptide receptor (Homo sapiens) (UniProt Q03431). Description: qHTS for PTHR1 Agonists: Optimization Screen against the NCGC LOPAC library (AID 1347079).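 Also: GloSensor cAMP luminescence in HEK-293 GP2 cells expressing human PTHR1 with IBMX.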 In outline: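 HEK-293 GP2 cells, PTHR1 + GloSensor cAMP; 3000 cells/well, o/n. Luciferin + IBMX 0.5mM each (stock), 1 hr 37C. Cpd titration, 1 hr 37C. Lum after 15 min RT. Ctrl M-PTH(1-15) top 10uM.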

Test [7] in a line: qHTS of pediatric cancer cell lines to identify multiple opportunities for drug repurposing: Primary screen for TC32 cells (AID 1347089). Also: nearly all actives have a fitted effect of over 60% in size. In outline:
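Luminescent ATP read-out (CellTiter-Glo) of metabolically active TC32 cells after 48 h exposure. Concentration-response curves came from 11-point (MIPE, 0.78 nM–46 µM) or 8-point (NPC, 0.59 nM–46 µM) primary titrations; follow-up used 11 points.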

Test [8] in a line: qHTS of pediatric cancer cell lines to identify multiple opportunities for drug repurposing: Primary screen for DAOY cells (AID 1347090). Also: series mostly up to about 46 µM; nearly all actives have a fitted effect of over 55% in size. In outline:
(§1)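 Viability measured as metabolically active cells via CellTiter-Glo luminescence following 48 hours of compound exposure, 11-point dilutions in confirmatory testing. 500-1,000 cells/well plated 5 hours before dosing; controls were DMSO and 2.3 µM bortezomib.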

Test [9] can be described thus: qHTS of pediatric cancer cell lines to identify multiple opportunities for drug repurposing: Primary screen for SJ-GBM2 cells (AID 1347091). In outline:
as §1

Test [10] in a line: qHTS of pediatric cancer cell lines to identify multiple opportunities for drug repurposing: Primary screen for A673 cells (AID 1347092). Also: nearly all actives have a fitted effect of over 45% in size. In outline: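 Cell viability of A673 measured by CellTiter-Glo ATP luminescence after 48 hours compound exposure. Dilution series spanned 0.78 nM to 46 µM (MIPE, 11-point) or 0.59 nM to 46 µM (NPC, 8-point); bortezomib 2.3 uM positive control.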

Each structure is given as a SMILES string. Results filed as inconclusive are left out. Activity calls are given as the source filed them. Unless noted, calls follow the shape of the dose curve; as a rule, active = well fitted curve in the direction sought with a large enough effect; inconclusive = small, poorly fitted or top-dose-only effect, or another doubt; inactive = no such curve, though single readings can be large; an effect the other way counts as inactive or inconclusive.

T1 sequence (P78324 whole entry, looked up, the tested form may be a part): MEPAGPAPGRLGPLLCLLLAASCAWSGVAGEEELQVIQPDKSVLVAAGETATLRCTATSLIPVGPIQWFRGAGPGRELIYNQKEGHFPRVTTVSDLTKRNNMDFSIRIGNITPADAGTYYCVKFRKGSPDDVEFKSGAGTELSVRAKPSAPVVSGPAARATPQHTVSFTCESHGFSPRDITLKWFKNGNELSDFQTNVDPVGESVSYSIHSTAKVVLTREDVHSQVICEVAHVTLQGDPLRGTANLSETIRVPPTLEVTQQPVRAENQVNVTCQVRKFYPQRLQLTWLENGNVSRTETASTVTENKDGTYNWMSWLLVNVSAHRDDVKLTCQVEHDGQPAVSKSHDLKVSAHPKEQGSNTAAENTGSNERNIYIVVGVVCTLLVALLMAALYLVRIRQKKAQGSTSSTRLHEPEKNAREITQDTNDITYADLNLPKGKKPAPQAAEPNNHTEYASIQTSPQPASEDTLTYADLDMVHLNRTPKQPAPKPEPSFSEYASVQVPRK
T1 sequence (Q08722 whole entry, looked up, the tested form may be a part): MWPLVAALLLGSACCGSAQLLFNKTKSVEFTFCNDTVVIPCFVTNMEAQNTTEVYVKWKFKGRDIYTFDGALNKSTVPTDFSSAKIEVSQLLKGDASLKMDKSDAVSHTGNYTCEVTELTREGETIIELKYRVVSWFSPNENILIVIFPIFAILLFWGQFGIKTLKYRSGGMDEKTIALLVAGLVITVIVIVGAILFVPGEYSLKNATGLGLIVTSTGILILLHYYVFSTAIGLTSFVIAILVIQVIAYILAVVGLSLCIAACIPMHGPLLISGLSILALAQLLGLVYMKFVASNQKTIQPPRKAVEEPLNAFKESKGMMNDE
Sequence of Atrial natriuretic peptide receptor 2 (Homo sapiens) (P20594 whole entry, looked up): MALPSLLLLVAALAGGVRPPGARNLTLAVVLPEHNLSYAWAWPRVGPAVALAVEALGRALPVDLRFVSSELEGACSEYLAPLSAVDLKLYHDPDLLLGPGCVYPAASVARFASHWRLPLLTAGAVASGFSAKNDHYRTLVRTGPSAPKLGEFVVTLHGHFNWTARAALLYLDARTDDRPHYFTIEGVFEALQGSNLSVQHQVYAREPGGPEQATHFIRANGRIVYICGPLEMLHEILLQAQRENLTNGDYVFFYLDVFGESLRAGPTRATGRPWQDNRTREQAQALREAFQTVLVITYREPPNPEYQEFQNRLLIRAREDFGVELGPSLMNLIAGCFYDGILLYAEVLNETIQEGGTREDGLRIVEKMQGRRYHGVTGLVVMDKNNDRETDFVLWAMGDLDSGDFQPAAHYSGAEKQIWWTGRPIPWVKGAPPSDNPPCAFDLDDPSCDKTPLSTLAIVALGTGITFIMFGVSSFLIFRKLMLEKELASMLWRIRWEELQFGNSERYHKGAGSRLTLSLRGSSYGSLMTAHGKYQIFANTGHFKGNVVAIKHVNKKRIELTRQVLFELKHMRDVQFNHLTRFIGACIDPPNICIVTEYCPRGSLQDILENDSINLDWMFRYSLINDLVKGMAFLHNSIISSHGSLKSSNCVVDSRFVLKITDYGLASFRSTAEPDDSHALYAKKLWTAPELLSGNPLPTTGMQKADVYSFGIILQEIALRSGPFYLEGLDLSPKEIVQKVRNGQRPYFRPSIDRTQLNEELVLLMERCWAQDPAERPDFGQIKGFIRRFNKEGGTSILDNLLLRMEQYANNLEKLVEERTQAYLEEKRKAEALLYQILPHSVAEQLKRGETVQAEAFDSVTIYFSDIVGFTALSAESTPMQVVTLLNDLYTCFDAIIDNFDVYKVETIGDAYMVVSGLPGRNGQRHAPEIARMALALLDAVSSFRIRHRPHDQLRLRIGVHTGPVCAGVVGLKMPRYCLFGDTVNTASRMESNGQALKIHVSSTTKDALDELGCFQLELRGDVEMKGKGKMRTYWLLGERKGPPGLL
Sequence of Parathyroid hormone/parathyroid hormone-related peptide receptor (Homo sapiens) (Q03431 whole entry, looked up): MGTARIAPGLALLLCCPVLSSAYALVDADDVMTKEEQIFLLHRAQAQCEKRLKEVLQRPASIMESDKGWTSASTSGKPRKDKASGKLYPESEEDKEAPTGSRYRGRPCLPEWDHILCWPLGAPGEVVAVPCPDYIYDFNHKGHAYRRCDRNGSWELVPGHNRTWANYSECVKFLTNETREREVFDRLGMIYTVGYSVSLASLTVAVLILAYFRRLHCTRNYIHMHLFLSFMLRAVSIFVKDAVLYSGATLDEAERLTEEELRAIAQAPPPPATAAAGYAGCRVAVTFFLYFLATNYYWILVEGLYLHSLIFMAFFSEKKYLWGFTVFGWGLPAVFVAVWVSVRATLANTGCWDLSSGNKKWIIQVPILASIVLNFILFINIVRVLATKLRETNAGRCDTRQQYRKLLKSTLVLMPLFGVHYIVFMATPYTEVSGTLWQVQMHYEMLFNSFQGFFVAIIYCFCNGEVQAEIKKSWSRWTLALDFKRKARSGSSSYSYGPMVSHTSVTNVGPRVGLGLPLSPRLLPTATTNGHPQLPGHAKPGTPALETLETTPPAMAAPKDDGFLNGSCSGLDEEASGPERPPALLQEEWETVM

As for `Cc1nn(-c2ccccc2)c(C)c1/C=N/N1CCN(Cc2ccccc2)CC1`, the Potency result in test [1], in [2], in test [3] and in test [5] was “inactive” each time. The outcome in test [4] and in [6] was inactive.

Take `CC(CCc1ccc2c(c1)OCO2)NN` (stereo not drawn): the Potency result in [1], in test [3], in test [7], in [8], in [9] and in test [10] was “inactive” in each case.

For `NC(N)=NCCCCN=C(N)N`, the Potency result in test [1], in test [2], in test [3] and in test [5] was “inactive” each time. In addition, the outcome in [4] and in test [6] was inactive.

Consider `O=C(O)Cc1ccc(OCCNC[C@H](O)c2ccccc2)cc1`, for which the Potency entry in test [1], in test [3], in [7], in test [8] and in test [9] was “inactive” in each case.

Turning to `Brc1ccc([C@H]2CN3CCSC3=N2)cc1`, the Potency result in test [1], in test [2], in [3] and in [5] was “inactive” in each case. The outcome in test [4] and in test [6] was inactive.

For the compound `CC(C)OC(=O)c1cc2c(OCC(O)CNC(C)(C)C)cccc2[nH]1` (stereo not drawn), the Potency result in test [1], in [3], in test [7], in test [8] and in test [9] was “inactive” in each case.

`O=C(O)c1ccccc1S`: the Potency entry in test [1], in test [3], in [7], in test [8], in test [9] and in [10] was “inactive” throughout.

As for `C[C@H](CN1CCCC1)C(=O)c1ccc(C(F)(F)F)cc1`, the Potency entry in test [1], in test [3], in [7], in [8], in test [9] and in [10] was “inactive” each time.

Consider `Cn1cc(S(C)=O)c(=O)c2ccc(F)cc21` (stereo not drawn), for which the Potency result in [1], in test [3], in test [7], in test [8], in [9] and in test [10] was “inactive” in each case.

On to `CC(C(O)c1ccccc1)N(C)CCOC(c1ccccc1)c1ccccc1` (stereo not drawn), for which the Potency in [1] is 14.6 µM (active). Also, the Potency result in test [3], in test [7] and in test [8] was “inactive” in each case.

Take `Cn1cnc2c(NCc3ccccc3)nc(NCCO)nc21`: the Potency entry in test [1], in [2], in [3] and in [5] was “inactive” each time. Further, the outcome in test [4] and in test [6] was inactive.

Take `CC(=O)Nc1c(I)c(NC(C)=O)c(I)c(C(=O)O)c1I`: the Potency entry in test [1], in [3], in test [7], in test [8], in test [9] and in [10] was “inactive” in each case.
